BAZ2B block – BAZ2B (human) inhibition; Q9UIF8; Potency, µM (titrated, usually from 114 µM), actives largely listed as inhibitors; AlphaScreen BAZ2B-H3K14Ac peptide displacement; actives 4.4% (n = 360,000); note: nearly all actives have a fitted effect of over 60% in size
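BAZ2B (50 nM) with biotin-H3(5-23)K14Ac peptide (50 nM) in PBS pH 7.4, 0.01% Tween-20, preformed 30 min, then compound 30 min at room temperature; top concentration 110uM. AlphaScreen streptavidin donor/nickel chelate acceptor beads (10 ug/mL final), 20 min dark, signal read.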
G9a inh – inhibitors of human histone lysine methyltransferase G9a | G9a H3K9 monomethylation, AlphaScreen, 2 h | Potency, µM (highest dose often 102 µM), most hits filed as inhibitors | actives 8.8% (n = 350,000); note: nearly all actives have a fitted effect of over 75% in size
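Readings reflect AlphaScreen signal from monomethyl-H3K9 antibody detection. HMT at 20 nM; substrate b-H3K9 500 nM; cofactor SAM 20 uM; 2 h RT reaction; compounds tested as titrations in qHTS with 15 min preincubation.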
Sfp PPTase inh – Sfp phosphopantetheinyl transferase inhibition. actives 3.5% (n = 310,000). Biochemical Sfp PPTase activity, qHTS. Q9F4F7. Potency, µM, actives largely listed as inhibitors;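 note: the enzyme is Sfp with the accession as filed and its product quenches rhodamine fluorescence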
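Compounds were incubated with enzyme (final 15 nM) for 15 min at room temperature before substrate addition started the reaction. Fluorescence at 525 nm excitation, 598 nm emission was recorded immediately and after 30 minutes.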
PLK1 PBD inh – PLK1 (human) polo-box domain binding inhibition. P53350. Plk1 PBD binding of FITC phosphopeptide, fluorescence polarization. Potency, µM, hits mostly inhibitors. actives 2.8% (n = 360,000). AID 720504; note: series mostly up to about 57 µM; nearly all actives have a fitted effect of over 65% in size
HP1b binding inh – inhibitors of HP1-beta chromodomain binding to methylated histone tails | P83916 | AlphaScreen HP1-beta / biotin-H3K9me3 peptide binding | Potency, µM (highest dose often 114 µM), most hits filed as inhibitors | actives 0.56% (n = 390,000) | AID 540317; note: nearly all actives have a fitted effect of over 70% in size
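Compound inhibition of the preformed complex between 50 nM HP1-beta and 50 nM biotinylated H3K9me3 peptide was read by AlphaScreen. Buffer was PBS pH 7.4 with 0.01% Tween-20. Incubations ran 30 min at room temperature, with 10 ug/mL donor/acceptor beads.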
JMJD2A Tudor inh – inhibitors of human JMJD2A Tudor domain; actives 4.4% (n = 390,000); Potency, µM (titrated, usually from 114 µM), actives largely listed as inhibitors; AID 504339; O75164; AlphaScreen JMJD2A-Tudor / H3K4me3 peptide binding; note: nearly all actives have a fitted effect of over 50% in size
Target sequence (O75164 whole entry, looked up, the tested form may be a part): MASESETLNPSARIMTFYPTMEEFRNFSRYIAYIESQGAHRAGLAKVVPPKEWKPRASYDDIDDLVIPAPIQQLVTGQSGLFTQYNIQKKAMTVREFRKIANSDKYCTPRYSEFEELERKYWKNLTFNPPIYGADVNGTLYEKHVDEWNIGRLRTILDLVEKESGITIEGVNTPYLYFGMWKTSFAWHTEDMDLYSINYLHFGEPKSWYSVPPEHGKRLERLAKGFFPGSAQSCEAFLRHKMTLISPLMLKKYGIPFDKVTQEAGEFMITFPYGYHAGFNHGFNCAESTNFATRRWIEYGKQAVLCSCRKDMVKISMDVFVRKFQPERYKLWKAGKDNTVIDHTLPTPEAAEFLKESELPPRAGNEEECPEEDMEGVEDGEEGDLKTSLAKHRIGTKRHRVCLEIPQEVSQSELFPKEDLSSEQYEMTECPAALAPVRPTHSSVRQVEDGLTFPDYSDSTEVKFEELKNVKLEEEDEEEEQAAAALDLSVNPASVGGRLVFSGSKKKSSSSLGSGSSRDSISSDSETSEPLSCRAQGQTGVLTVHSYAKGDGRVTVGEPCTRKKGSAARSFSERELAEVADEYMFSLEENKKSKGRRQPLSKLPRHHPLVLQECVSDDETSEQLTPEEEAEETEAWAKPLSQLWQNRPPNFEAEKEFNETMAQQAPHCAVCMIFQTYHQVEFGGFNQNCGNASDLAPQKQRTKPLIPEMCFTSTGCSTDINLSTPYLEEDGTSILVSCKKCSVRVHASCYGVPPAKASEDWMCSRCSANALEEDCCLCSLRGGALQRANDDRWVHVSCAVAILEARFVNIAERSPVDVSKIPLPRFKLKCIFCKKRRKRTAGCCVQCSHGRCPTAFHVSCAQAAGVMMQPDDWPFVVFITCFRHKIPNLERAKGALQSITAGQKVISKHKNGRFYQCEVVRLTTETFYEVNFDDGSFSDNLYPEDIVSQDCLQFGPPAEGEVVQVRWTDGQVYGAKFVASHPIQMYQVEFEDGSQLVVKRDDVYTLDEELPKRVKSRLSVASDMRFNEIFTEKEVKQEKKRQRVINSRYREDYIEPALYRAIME
Of the large screens only hits and unclear results are named; the others gave an inactive call. An excerpt weighted towards active compounds, which were near 12% of everything screened. Calls come from the whole dose curve; as a rule, active = well fitted curve in the direction sought with a large enough effect; inconclusive = small, poorly fitted or top-dose-only effect, or another doubt; inactive = no such curve, though single readings can be large; an effect the other way counts as inactive or inconclusive.

NC(=O)N/N=C/c1c(F)cccc1F	none
COc1ccc(CCN2CC(C(=O)Nc3cc(S(C)(=O)=O)ccc3Cl)CC2=O)cc1OC (stereo unspecified)	none (no result: Sfp PPTase inh)
c1ccc(-c2n[nH]c(-c3ccccn3)n2)cc1	BAZ2B block 8.9µM, G9a inh inconclusive, JMJD2A Tudor inh inconclusive
O=C(Nc1ccc(O)c2c(=O)cc(-c3ccccc3Cl)oc12)c1cc(Cl)cc(Cl)c1	Sfp PPTase inh 56.2µM (no result: BAZ2B block, G9a inh, PLK1 PBD inh)
Brc1ccc(OCCCN2CCOCC2)cc1	BAZ2B block inconclusive, G9a inh 28.2µM, HP1b binding inh inconclusive, JMJD2A Tudor inh 4.47µM
COc1cc(OC)cc(C(=O)NCc2n[nH]c(=S)n2-c2ccccc2OC)c1	G9a inh 1µM, Sfp PPTase inh inconclusive, JMJD2A Tudor inh 10µM
O=S(=O)(N/N=C1\CC(c2ccccc2)Oc2ccccc21)c1ccccc1 (stereo unspecified)	none
Cc1ccc2nc(-c3ccccc3)c(CC(=O)O)c(C(=O)O)c2c1	BAZ2B block inconclusive, G9a inh 45µM
O=C(Nc1cc([N+](=O)[O-])ccc1O)c1cccc(C(=O)Nc2cc([N+](=O)[O-])ccc2O)c1	BAZ2B block 50µM, JMJD2A Tudor inh inconclusive
Cc1ccc(OCC(O)CNC2CCCC2)c(C)c1 (stereo unspecified)	none (no result: G9a inh)
COc1ccc(CCNC(=O)/C=C/C(=O)O)cc1	BAZ2B block inconclusive, G9a inh inconclusive
N#C/C(=C\c1ccc(N2CCOCC2)o1)C(=O)NCCc1ccccc1	G9a inh 32µM
O=C1CS/C(=N/N=C/c2cccs2)N1Cc1ccc(F)cc1	none
CCOC(=O)Cc1csc(NC(=O)Cc2ccc(Br)cc2)n1	G9a inh 56µM
Cc1ccc2c(c1)N(C(C)C(=O)NCc1ccc3c(c1)OCO3)C(=O)CO2 (stereo unspecified)	none
CCOC(=O)c1sc(Nc2ccc(F)cc2)nc1C	none
CCOc1ccc(C(=O)NC(=S)Nc2cccnc2)cc1	G9a inh inconclusive, Sfp PPTase inh inconclusive
Cc1cc2ncn(/N=C/c3cc(Br)ccc3O)c2cc1C	none (no result: PLK1 PBD inh, HP1b binding inh, JMJD2A Tudor inh)
Cc1cc(C(=O)NP(=O)(N2CCOCC2)N2CCOCC2)c(C)n1-c1ccc(Br)cc1	BAZ2B block inconclusive, G9a inh 50.1µM
CCC1(C)Nc2ccccc2C(=O)N1O (stereo unspecified)	G9a inh 50µM, JMJD2A Tudor inh inconclusive
COc1cccc(OC)c1OCCNCCO	none
Cc1ccc(NC(=O)CSc2nc3ccc(NC(=O)c4ccco4)cc3s2)cc1	BAZ2B block 79µM, G9a inh inconclusive (no result: Sfp PPTase inh, PLK1 PBD inh)
COc1ccc(/C(C)=N/Nc2cccc(C(=O)O)c2)cc1OC	BAZ2B block inconclusive, G9a inh 1.4µM
CC(C)c1ccc(CN2CCSCC2)cc1	BAZ2B block inconclusive, HP1b binding inh inconclusive, JMJD2A Tudor inh 2.8µM (no result: G9a inh)
O=c1oc(-c2ccc([N+](=O)[O-])cc2)nc2ccccc12	none
CCc1cc2c(NCc3ccco3)ncnc2s1	BAZ2B block 56.2µM, G9a inh 44.7µM, PLK1 PBD inh inconclusive, JMJD2A Tudor inh inconclusive
O=C(NCC(=O)N1CCCCCCC1)c1cccc([N+](=O)[O-])c1	G9a inh 1.3µM (no result: Sfp PPTase inh)
Cc1nn(CCC(=O)NCCc2ccccc2Cl)c(=O)c2nn(-c3ccccc3)c(C)c12	PLK1 PBD inh 29.9µM
CCc1nn(CC(=O)NCCCN2CCN(C)CC2)c(=O)c2cc3sc(C)cc3n12	none (no result: G9a inh)
COc1ccccc1N1CCN(C(=O)c2cc3c(C)nc4ccccc4c3o2)CC1	BAZ2B block inconclusive, G9a inh 50µM
CCOC(=O)c1c(C)oc2nc(C)nc(NCCCN3CCN(c4ccccc4OC)CC3)c12	none (no result: Sfp PPTase inh, PLK1 PBD inh)
CC1CCCCC1NC(=O)CSc1nncs1 (stereo unspecified)	none
CCOc1ccc(/C=N/OCC(=O)NCc2ccco2)cc1	PLK1 PBD inh 15µM, JMJD2A Tudor inh inconclusive
COc1ccccc1-n1c(Cc2cccs2)n[nH]c1=S	G9a inh 3.5µM
COc1cccc(CN2C(=O)c3ccccc3Sc3ccc(C(=O)N(C)Cc4ccccc4)cc32)c1	none (no result: BAZ2B block, Sfp PPTase inh, PLK1 PBD inh)
O=C(O)c1ccc(/C=C/c2ccc3cccc(O)c3n2)cc1	G9a inh inconclusive, Sfp PPTase inh 40µM

Screening data from PubChem BioAssay.
